Source: the supplement of paper PMC3545927
This is one part of the list. No count for the full screen is at hand.

Target: furin, P09958
Assay: furin cleavage Z-score vs untreated control; higher = more cleavage, active = 3.5 or more, inactive = 1 or less, 8 variable residues between constant flanks
How it was run: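 Reactions of 0.01 ml ran for 7.5, 15 or 30 min in 50 mM HEPES pH 7.5 with CaCl2 and NaCl, at 1:10 enzyme:substrate. In them, purified furin acted on bead-held 8-mer peptides fused to a cDNA oligonucleotide. The cleavage Z-score was obtained by lowess-adjusting log sequencing counts of released DNA against furin-free reactions and scaling by median absolute deviation.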

furin, P09958, sequence (P09958 whole entry): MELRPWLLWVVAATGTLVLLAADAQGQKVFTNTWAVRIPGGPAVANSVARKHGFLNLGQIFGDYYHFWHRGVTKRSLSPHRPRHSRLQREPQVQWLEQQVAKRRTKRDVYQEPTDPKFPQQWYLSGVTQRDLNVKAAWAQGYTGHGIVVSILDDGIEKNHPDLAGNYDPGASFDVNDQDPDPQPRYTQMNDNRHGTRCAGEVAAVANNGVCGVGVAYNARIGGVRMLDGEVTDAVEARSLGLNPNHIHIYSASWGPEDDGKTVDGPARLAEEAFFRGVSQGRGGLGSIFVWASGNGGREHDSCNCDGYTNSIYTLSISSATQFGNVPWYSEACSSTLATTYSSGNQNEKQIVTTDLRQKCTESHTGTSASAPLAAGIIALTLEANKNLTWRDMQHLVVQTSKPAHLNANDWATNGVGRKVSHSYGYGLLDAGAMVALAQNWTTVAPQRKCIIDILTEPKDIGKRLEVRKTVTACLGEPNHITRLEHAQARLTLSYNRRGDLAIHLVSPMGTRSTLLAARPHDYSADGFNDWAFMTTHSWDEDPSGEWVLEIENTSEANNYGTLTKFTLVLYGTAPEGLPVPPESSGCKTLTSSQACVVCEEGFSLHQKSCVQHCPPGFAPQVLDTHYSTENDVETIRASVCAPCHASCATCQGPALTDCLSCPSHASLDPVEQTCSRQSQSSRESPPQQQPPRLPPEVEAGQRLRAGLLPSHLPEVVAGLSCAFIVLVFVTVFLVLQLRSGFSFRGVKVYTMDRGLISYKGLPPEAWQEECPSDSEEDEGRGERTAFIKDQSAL

Sequence | furin cleavage Z-score (7.5 min) | furin cleavage Z-score (15 min) | furin cleavage Z-score (30 min)
CAVVCCSMWYAGNASASA [HC2068] | 1.14 | -0.944 (inactive) | 0.031 (inactive)
CACGNTLTCYAGNASASA [HC1515] | -0.25 (inactive) | -2.28 (inactive) | -1.28 (inactive)
CARGDSRGSLAGNASASA [HC733] | -0.929 (inactive) | -0.316 (inactive) | -0.341 (inactive)
CARSSRSNGRAGNASASA [FS-3097] | -1.39 (inactive) | -0.51 (inactive) | -1.39 (inactive)
CALTCYIKARAGNASASA [HC1517] | -0.101 (inactive) | 0.266 (inactive) | 1.28
CAGRCREKRRAGNASASA [FS-431] | 6.37 (active) | 7.82 (active) | 6.78 (active)
CARSSRDSSAAGNASASA [FS-2092] | -0.528 (inactive) | -0.415 (inactive) | -0.31 (inactive)
CAMWHREKRRAGNASASA [FS-1141] | 5.25 (active) | 5.23 (active) | 5.34 (active)
CARSSRHPRRAGNASASA [FS-714] | 5.43 (active) | 9.72 (active) | 6.86 (active)
CARSSREKRRAGNASASA [FS-377] | 6.18 (active) | 7.1 (active) | 5.14 (active)
CAPQGDAAQKAGNASASA [NG3] | -0.23 (inactive) | -2.31 (inactive) | 0.729 (inactive)
CAVRVLEDGVAGNASASA [HC238] | -0.328 (inactive) | -0.295 (inactive) | 0.54 (inactive)
CARGKRHLQGAGNASASA [FS-2671] | 8.58 (active) | 8.16 (active) | 8.59 (active)
CARGKRSLDGAGNASASA [FS-2018] | 10.4 (active) | 10.4 (active) | 8.84 (active)
CARGSRPSWGAGNASASA [HC211] | -1.28 (inactive) | -0.0322 (inactive) | -1.24 (inactive)
CARSFRSGDGAGNASASA [FS-2086] | 0.521 (inactive) | -1.18 (inactive) | 0.00797 (inactive)
CAEVPCHQPSAGNASASA [HC2382] | 0.495 (inactive) | -0.572 (inactive) | 1.13
CAFLADGGCSAGNASASA [HC810] | -0.0827 (inactive) | -0.994 (inactive) | -0.4 (inactive)
CAVVCCKMSYAGNASASA [HC111] | 2.65 | 1.75 | 0.575 (inactive)
CAGRSRTKRSAGNASASA [FS-1332] | 10.4 (active) | 9.78 (active) | 7.49 (active)
CAHRGVTKRSAGNASASA [FS-1593] | 6.75 (active) | 7.15 (active) | 6.87 (active)
CAGRSRPDRSAGNASASA [FS-533] | 5.97 (active) | 7.05 (active) | 7.1 (active)

Sequence | furin cleavage Z-score (7.5 min) | furin cleavage Z-score (15 min) | furin cleavage Z-score (30 min)
CAYKSRTKRSAGNASASA [FS-1581] | 12.8 (active) | 13.7 (active) | 8.1 (active)
CAFCVQPEKGAGNASASA [HC1443] | -1.06 (inactive) | -0.187 (inactive) | 0.825 (inactive)
CAVVTCSMSYAGNASASA [HC2038] | 0.204 (inactive) | -0.0386 (inactive) | -0.133 (inactive)
CASTPCSNHLAGNASASA [HC2541] | 0.901 (inactive) | 1.16 | 0.705 (inactive)
CASHQRTKRSAGNASASA [FS-1165] | 8.79 (active) | 9.17 (active) | 6.69 (active)
CAKKQETKRSAGNASASA [FS-675] | -0.996 (inactive) | 0.0553 (inactive) | 0.952 (inactive)
CAAKHRTKRSAGNASASA [FS-746] | 14.6 (active) | 14.7 (active) | 10.8 (active)
CAHRGPARRSAGNASASA [FS-1533] | 2.51 | 2.95 | 4.27 (active)
CAEVPCHRPNAGNASASA [HC2421] | -0.123 (inactive) | 0.813 (inactive) | 1.61
CAVVCPSMSYAGNASASA [HC100] | -0.389 (inactive) | 0.782 (inactive) | 1.57
CAEQIRQDRSAGNASASA [FS-1453] | -0.0806 (inactive) | 0.259 (inactive) | 0.047 (inactive)
CAHAWRSRRSAGNASASA [FS-1629] | 10.5 (active) | 8.73 (active) | 8.99 (active)
CAEQWRSRRSAGNASASA [FS-993] | 10.6 (active) | 9.84 (active) | 7.38 (active)
CARGRKSPSKAGNASASA [FS-2673] | -0.571 (inactive) | -0.51 (inactive) | -0.0739 (inactive)
CAGPSRQNRGAGNASASA [FS-1330] | -0.197 (inactive) | -0.893 (inactive) | -0.697 (inactive)
CARGRRSPHTAGNASASA [FS-3252] | 7.13 (active) | 8.09 (active) | 6.93 (active)
CAGARRSRRAAGNASASA [FS-422] | 7.16 (active) | 6.59 (active) | 5.19 (active)
CARGRRDFPEAGNASASA [FS-2021] | 1.74 | 3.62 (active) | 3.22
CAGPGRPYRAAGNASASA [FS-784] | -0.745 (inactive) | 0.68 (inactive) | 0.71 (inactive)
CARGRRKTGEAGNASASA [FS-3251] | -0.45 (inactive) | -1.86 (inactive) | 0.0435 (inactive)
CAGVSRSCRAAGNASASA [FS-1005] | 3.78 (active) | 4.22 (active) | 5.16 (active)
CAGARRSVIGAGNASASA [FS-1983] | -0.924 (inactive) | 0.507 (inactive) | -0.671 (inactive)
